From PubChem
TEAD-YAP block = TEAD-YAP interaction inhibition. HEK-TIYL cells, TEAD-Gal4/YAP UAS-luciferase luminescence. inhibition, % at 9.12 µM. actives 1.4% (n = 640,000); in the data active means inhibition above about 32%
FBW7 activator = activators of human E3 ligase FBW7. Q969H0. AlphaScreen FBW7–phospho-cyclin E peptide binding, activator screen. normalized activity (activation), % at 26.1 µM. actives 0.13% (n = 650,000); in the data active means normalized activity above about 1.9%;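 further: purified mutant Fbw7 with reduced substrate affinity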
GPR151 activ = human GPR151 activation; AID 1508602; actives 1% (n = 650,000); activation, % at 11.2 µM; PathHunter beta-arrestin GPR151 cells, luminescence; in the data active means activation above about 4.9%
Target sequence (Q8TDV0 whole entry, looked up): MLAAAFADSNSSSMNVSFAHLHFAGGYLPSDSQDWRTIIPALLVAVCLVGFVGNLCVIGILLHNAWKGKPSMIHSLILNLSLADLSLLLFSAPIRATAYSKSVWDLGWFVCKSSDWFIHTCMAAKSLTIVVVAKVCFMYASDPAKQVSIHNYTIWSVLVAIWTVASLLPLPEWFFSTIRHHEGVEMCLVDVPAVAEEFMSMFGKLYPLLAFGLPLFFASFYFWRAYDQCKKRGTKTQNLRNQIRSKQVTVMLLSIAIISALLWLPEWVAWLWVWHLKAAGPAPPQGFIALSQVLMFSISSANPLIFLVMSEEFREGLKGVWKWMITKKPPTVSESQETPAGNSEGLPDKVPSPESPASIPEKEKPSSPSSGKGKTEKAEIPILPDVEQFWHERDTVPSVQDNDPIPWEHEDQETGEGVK
MITF primary = blocks human microphthalmia-associated transcription factor. O75030. AlphaScreen MITF homodimerization, bead proximity signal. inhibition, % at 2.6 µM. actives 0.91% (n = 650,000); in the data active means inhibition above about 50%
MITF inh conf = confirmation of human MITF inhibitors; shares compounds with MITF primary; AlphaScreen MITF homodimerization, biotin/His-MITF beads; inhibition, % at 2.6 µM; actives 16% (n = 4,700); AID 1259372;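 active means inhibition above a cutoff derived from the DMSO control wells, cut at about 28% in these data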;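 further: inhibitors lower the bead chemiluminescence by keeping MITF from dimerizing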
AS interf DR = optically interferes with AlphaScreen signal in dose response; shares compounds with MITF primary; AlphaScreen optical interference counterscreen, cell-free; IC50, µM; actives 6% (n = 480); call rule not given here
AS interf ctr = counter-screen: compounds optically interfering with AlphaScreen | shares compounds with MITF primary | LysRS AlphaScreen counterscreen, signal interference, triplicate | inhibition, % at 2.6 µM | actives 7.6% (n = 4,700);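 active means inhibition above a cutoff derived from the DMSO control wells, cut at about 30% in these data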
A number is an active result; . = inactive; / = no result given. An excerpt weighted towards active compounds, which were near 3.4% of everything screened.

SMILES	TEAD-YAP block	FBW7 activator	GPR151 activ	MITF primary	MITF inh conf	AS interf ctr	others
O=C(c1ccccc1)N1CCN(CC(O)COCc2ccccc2)CC1 (stereo unspecified)	.	.	.	56	.	.
Cc1cc(C)cc(C(=O)Nc2c3c(nn2-c2ccc(Cl)cc2)CS(=O)(=O)C3)c1	.	.	.	.	/	/
COc1ccc(C2=NN(C(=O)c3ccccc3Cl)C(c3ccc(F)cc3)C2)cc1OC (stereo unspecified)	.	.	.	.	/	/
Cc1cc(NC(=O)CN2CCC(Cn3c(C)nc4ccccc43)CC2)no1	39.4	.	.	78.7	.	.
N#Cc1cccc(S(=O)(=O)N2CCc3nc(-c4ccncc4)nc(N4CCCC4)c3C2)c1	.	.	.	.	/	/
COc1ccc(-c2nc3n(n2)C(c2cc(OC)ccc2OC)C(C(N)=O)=C(C)N3)cc1 (stereo unspecified)	.	.	.	.	/	/
O=C(C[n+]1cccc2ccccc21)c1ccc(-c2ccccc2)cc1	.	.	.	.	/	/
COc1ccc(CN(C)CCc2ccccn2)cc1	.	.	.	83	.	.
CC(C)(C)c1csc(NC(=O)c2cc([N+](=O)[O-])cc([N+](=O)[O-])c2)n1	.	.	.	.	/	/
CCOc1ccc2nc(N3CCN(S(=O)(=O)c4ccccc4)CC3)sc2c1	.	.	.	.	/	/
Cc1cccc(N2C(=O)CC(SCC(=O)Nc3ccc(Cl)cc3)C2=O)c1 (stereo unspecified)	.	.	.	.	/	/
CCOC(=O)C1=NNC2C(=O)N(c3cc(Cl)cc(Cl)c3)C(=O)C12 (stereo unspecified)	.	.	.	.	/	/
Fc1ccc(N2CCN(c3ncnc4c3cnn4-c3ccc(Cl)cc3)CC2)cc1	.	.	.	.	/	/
O=[N+]([O-])c1ccc(N2CCN(S(=O)(=O)c3ccc(Br)cc3)CC2)c(C(F)(F)F)c1	.	.	.	.	/	/
COc1cc(CN2CCN(Cc3cccc(Br)c3)CC2)cc(OC)c1OC	.	.	.	69	.	.
COCCOC(=O)C1=C(C)NC2=C(C(=O)CC(c3cccs3)C2)C1c1cccs1 (stereo unspecified)	.	.	.	.	/	/
CCN1CCN(CCCCOc2ccc(CCC(C)=O)cc2)CC1	.	.	.	66	.	.
O=S1(=O)CCC(N2COc3c(cc(Cl)c4cccnc34)C2)C1 (stereo unspecified)	.	.	.	55	39	91
COc1ccc(OC)c(CN2CCN(Cc3cccc(F)c3)CC2)c1	.	.	.	74.8	.	.
Cc1ccc(OCCOCCN2CCN(C)CC2)c(C(C)(C)C)c1	.	.	.	56	.	.
CC(=O)NNC(=O)CSc1nnnn1-c1cccc(C(C)=O)c1	.	.	.	73	.	.
CC(=O)Nc1ccc(S(=O)(=O)N2CCN(CC3CC4C=CC3C4)CC2)cc1 (stereo unspecified)	.	.	.	50.6	.	.
CCC(=O)Nc1ccccc1C(=O)OCC(=O)c1cccc([N+](=O)[O-])c1	.	.	.	56	.	.
Cc1cc(NC(=O)C2CCN(C(=O)c3ccc(-n4cccc4)cc3)CC2)no1	.	.	.	51	47	.	AS interf DR=.
COc1cccc(NC2=C(Cl)C(=O)N(c3ccc(C)cc3)C2=O)c1	.	.	.	.	/	/
SMILES	TEAD-YAP block	FBW7 activator	GPR151 activ	MITF primary	MITF inh conf	AS interf ctr	others
CCN1C(=O)/C(=C/c2cc(Cl)c(O)c(OC)c2)NC1=S	.	.	.	.	/	/
CN(C)c1ccc(C(=O)N2N=C(C(F)F)CC2(O)C(F)F)cc1 (stereo unspecified)	.	.	.	.	/	/
CN1CCN(CCOCCOc2cccc(Cl)c2Cl)CC1	.	.	.	51	.	.
Cc1ccc(-c2cnc(N3CCN(c4ccccn4)CC3)nc2)cc1	.	.	.	.	/	/
Cn1c(-c2ccc(F)cc2)cnc1NCc1ccc(F)cc1	.	.	.	52.6	.	.
O=C1N[C@H](Cc2ccccc2)C(=O)N2CCN(C(=O)NC3CCCCC3)C[C@H]12	.	.	.	74	71	.	AS interf DR=.
O=C(O)c1ccc(CNC(=O)c2cocc2C(=O)O)o1	.	.	.	55	38	.	AS interf DR=.
Cc1cccc(-n2nc3c(c2NC(=O)COc2ccc(Cl)cc2Cl)CS(=O)(=O)C3)c1C	.	.	.	.	/	/
c1ccc(-c2cc(N3CCC4(CC3)OCCO4)nc(-c3ccccn3)n2)nc1	67.8	.	.	114.5	116.2	100.3
COc1ccc(-c2nc(NCc3cccnc3)c3ncn(C(C)C)c3n2)cc1	.	.	.	.	/	/
COc1ccc(/C=N/Nc2nncc(-c3ccccc3)n2)cc1Br	.	.	.	64.7	.	.
Cc1c(-c2cnn(C)c2)ccc2cnc(Nc3ccc(-n4cnc(N5CCOCC5)n4)cc3)nc12	.	.	.	.	/	/
CC(Sc1nnc(N)s1)C(=O)Nc1nccs1 (stereo unspecified)	.	.	.	.	/	/
CC1CCN(CC(=O)Nc2ccccc2N2CCOCC2)CC1	.	.	.	69	.	.
Cn1c(SCc2ccccc2)nnc1C1CCCN(Cc2ccccn2)C1 (stereo unspecified)	.	.	.	61	36	93
COc1ccc(Cn2c(=O)c3cccnc3n(CC(=O)Nc3ccc(C)cc3C)c2=O)cc1	.	.	.	.	/	/
CCN(CC)CC(O)CNCc1ccc(Cl)cc1 (stereo unspecified)	.	.	.	53.8	.	.
c1ccc(-c2ccccc2OCCCN2CCNCC2)cc1	.	.	.	64.3	.	.
CCOC(=O)CC(=O)CSc1nc2c(cc1C#N)CN(C)CC2	.	.	.	52.7	.	.
COC(=O)c1c(NC(=O)CCCOc2ccc(C)cc2)sc2c1CCCC2	.	.	.	78	.	.
COc1ccccc1NC(=S)NCCN1CCOCC1	.	.	.	.	/	/
COc1ccc(NC(=O)CC2S/C(=N/N=C3\CSC(=O)N3)NC2=O)cc1 (stereo unspecified)	.	.	.	82.5	61.6	100.3
CCN1C(=O)NC(c2cc(C)ccc2C)C(C(=O)OC)=C1C (stereo unspecified)	.	.	.	.	/	/
O=C(Cc1ccc2c(c1)OCO2)Nc1cc(Nc2ccccc2-c2nn[nH]n2)c(F)cn1	.	.	.	.	/	/
CCCOC(=O)C(C)Nc1n[nH]c(=S)[nH]c1=O (stereo unspecified)	.	.	.	55	.	.
SMILES	TEAD-YAP block	FBW7 activator	GPR151 activ	MITF primary	MITF inh conf	AS interf ctr	others
COc1ccc(N(C)C(=O)CCc2nc(-c3ccc(C)cc3)no2)cc1	.	.	.	56	.	.
O=C(c1cccnc1)N1CCN(Cc2ccccc2F)CC1	.	.	.	56	.	.
C=CCc1cc(C)ccc1OCCN1CCN(C)CC1	.	.	.	57.1	.	.
COc1ccc(C(=O)O/N=C(\N)c2ccc(OC)c(OC)c2)c(OC)c1	.	.	.	.	/	/
COc1cc(C=Nc2ccc(N(C)C)cc2)cc(I)c1O	.	.	.	77	45	.	AS interf DR=.
COc1cccc(N2CC(NC(=O)N3CCN(c4ccc(C(C)=O)cc4)CC3)CC2=O)c1 (stereo unspecified)	.	.	.	.	/	/
CCOc1ccc(OCC)c(S(=O)(=O)N2CCN(c3ccc(F)cc3)CC2)c1	.	.	.	.	/	/
